This passage reports outcome and AC50 results from PubChem BioAssay (EPA / NIEHS).

By AC50 is commonly meant the midpoint of the concentration-response curve, whichever way the signal moves.

Read-out in experiment [1]: Monokine induced gamma interferon (MIG), CXCL9 (gene 4283)
The experiment in a line: BSK_hDFCGF_MIG: BioMAP Diversity Plus: hDFCGF Assay for Monokine induced gamma interferon (MIG) Biomarker Activity (AID 2283063). As to conditions: primary human foreskin fibroblasts; actives raise or lower the signal. The procedure, abridged: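 MIG signal, determined by ELISA, reflects 24 h chemical exposure of human skin primary fibroblasts. DMSO serves as negative control and baseline.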

Read-out in experiment [2]: Matrix Metallopeptidase 1 (MMP1), MMP1 (gene 4312)
The experiment in a line: BSK_hDFCGF_MMP1: BioMAP Diversity Plus: hDFCGF Assay for Matrix Metallopeptidase 1 (MMP1) Biomarker Activity (AID 2283064). Particulars: primary human foreskin fibroblasts; actives raise or lower the signal. The procedure, abridged: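 Primary human foreskin fibroblasts in the hDFCGF system were dosed with test chemical, and MMP1 was measured by ELISA 24 h later. Values come from bidirectional curve fitting against the DMSO baseline.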

Read-out in experiment [3]: Vascular cell adhesion molecule 1 (VCAM1), VCAM1 (gene 7412)
The experiment in a line: BSK_hDFCGF_VCAM1: BioMAP Diversity Plus: hDFCGF Assay for Vascular cell adhesion molecule 1 (VCAM1) Biomarker Activity (AID 2283065).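 On AC50: VCAM-1 protein level quantified by ELISA after 24 h chemical exposure.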 Particulars: primary human foreskin fibroblasts; actives raise or lower the signal. The procedure, abridged:
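Cells are dosed, cultured for 24 h, then VCAM-1 is quantified by ELISA; signal increases and decreases are both fitted relative to DMSO.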

Read-out in experiment [4]: Plasminogen activator inhibitor-1 (PAI1), SERPINE1 (gene 5054)
Nature of the experiment: BSK_hDFCGF_PAI1: BioMAP Diversity Plus: hDFCGF Assay for Plasminogen activator inhibitor-1 (PAI1) Biomarker Activity (AID 2283066). Particulars: primary human foreskin fibroblasts; actives raise or lower the signal. A digest of the protocol: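 Human foreskin fibroblasts in the hDFCGF system were dosed with compound for 24 h; PAI-1 was quantified by ELISA. Bidirectional curve fitting used DMSO as negative control and baseline.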

Read-out in experiment [5]: Intercellular Adhesion Molecule 1 (ICAM1), ICAM1 (gene 3383)
The experiment in a line: BSK_KF3CT_ICAM1: BioMAP Diversity Plus: KF3CT Assay for Intercellular Adhesion Molecule 1 (ICAM1) Biomarker Activity (AID 2283067). Particulars: primary human keratinocytes with fibroblasts; actives raise or lower the signal. The procedure, abridged: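 Dose the keratinocyte/fibroblast co-culture, wait 24 h, measure ICAM-1 by ELISA, then fit increases or decreases against DMSO. Cytotoxicity is checked in parallel cultures by SRB total-protein staining.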

Read-out in experiment [6]: Interferon-gamma inducible Protein 10 (IP10), CXCL10 (gene 3627)
Nature of the experiment: BSK_KF3CT_IP10: BioMAP Diversity Plus: KF3CT Assay for Interferon-gamma inducible Protein 10 (IP10) Biomarker Activity (AID 2283068). As to conditions: primary human keratinocytes with fibroblasts; actives raise or lower the signal. The procedure, abridged:
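In a primary skin co-culture of keratinocytes and fibroblasts, IP-10 is quantified by ELISA at 24 h after dosing. SRB staining of parallel wells monitors overt toxicity. Curves are fitted both directions against DMSO.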

Experiment [7] can be described thus: BSK_KF3CT_SRB: Viability Assessment in the BioMAP Diversity Plus: KF3CT Assay (AID 2283069). As to conditions: primary human keratinocytes with fibroblasts. The procedure, abridged: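 Human primary keratinocyte plus foreskin fibroblast co-culture exposed to chemicals for 24 h. Total protein measured by 0.1% sulforhodamine B staining after 10% TCA fixation, read at 560 nm; bidirectional fitting versus DMSO baseline.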

Read-out in experiment [8]: Interleukin-1 alpha (IL1a), IL1A (gene 3552)
The experiment in a line: BSK_KF3CT_IL1a: BioMAP Diversity Plus: KF3CT Assay for Interleukin-1 alpha (IL1a) Biomarker Activity (AID 2283070). As to conditions: primary human keratinocytes with fibroblasts; actives raise or lower the signal. The procedure, abridged:
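Human keratinocyte plus foreskin fibroblast primary co-culture, sampled 24 h after chemical dosing. IL-1a measured by ELISA; responses fitted bidirectionally against DMSO baseline (negative control), so gain or loss of signal both count.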

Read-out in experiment [9]: TIMP metallopeptidase inhibitor 2 (TIMP2), TIMP2 (gene 7077)
Nature of the experiment: BSK_KF3CT_TIMP2: BioMAP Diversity Plus: KF3CT Assay for TIMP metallopeptidase inhibitor 2 (TIMP2) Biomarker Activity (AID 2283071). Particulars: primary human keratinocytes with fibroblasts; actives raise or lower the signal. A digest of the protocol: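 Human primary keratinocyte/foreskin fibroblast co-culture dosed with chemical and sampled at 24 h. TIMP-2 levels quantified by ELISA; bidirectional fitting against DMSO negative control as baseline.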

Read-out in experiment [10]: Transforming growth factor beta 1 (TGFb1), TGFB1 (gene 7040)
The experiment in a line: BSK_KF3CT_TGFb1: BioMAP Diversity Plus: KF3CT Assay for Transforming growth factor beta 1 (TGFb1) Biomarker Activity (AID 2283072). Particulars: primary human keratinocytes with fibroblasts; actives raise or lower the signal. A digest of the protocol:
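Human keratinocyte plus foreskin fibroblast primary co-culture, dosed with chemical for 24 h. TGF-b1 quantified by ELISA. Activity fitted bidirectionally against DMSO negative control as baseline.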

Read-out in experiment [11]: C-C motif chemokine 2 (Homo sapiens) (UniProt P13500)
Nature of the experiment: BSK_KF3CT_MCP1: BioMAP Diversity Plus: KF3CT Assay for Monocyte Chemoattractant Protein 1 (MCP1/CCL2) Biomarker Activity (AID 2283073). As to conditions: primary human keratinocytes with fibroblasts; actives raise or lower the signal. A digest of the protocol:
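Keratinocytes and foreskin fibroblasts were co-cultured, dosed with chemical, and sampled 24 h later. MCP-1 was quantified by ELISA, and the endpoint was analyzed with bidirectional fitting using DMSO as negative control.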

Read-out in experiment [12]: Matrix Metallopeptidase 9 (MMP9), MMP9 (gene 4318)
The experiment in a line: BSK_KF3CT_MMP9: BioMAP Diversity Plus: KF3CT Assay for Matrix Metallopeptidase 9 (MMP9) Biomarker Activity (AID 2283074).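 On AC50: MMP9 protein level quantified by ELISA in the co-culture.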 Particulars: primary human keratinocytes with fibroblasts; actives raise or lower the signal. A digest of the protocol:
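Keratinocyte plus foreskin fibroblast human primary skin co-culture was dosed with chemical and MMP-9 was quantified by ELISA 24 h later. Bidirectional curve fitting used DMSO as negative control and activity baseline.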

Read-out in experiment [13]: urokinase plasminogen activator (uPA), PLAU (gene 5328)
The experiment in a line: BSK_KF3CT_uPA: BioMAP Diversity Plus: KF3CT Assay for urokinase plasminogen activator (uPA) Biomarker Activity (AID 2283075). As to conditions: primary human keratinocytes with fibroblasts; actives raise or lower the signal. A digest of the protocol: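 Human keratinocyte plus foreskin fibroblast primary co-culture exposed to chemical for 24 h. uPA levels were quantified by ELISA, and activity was fitted bidirectionally against a DMSO negative-control baseline.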

Read-out in experiment [14]: CD40, CD40 (gene 958)
Nature of the experiment: BSK_LPS_CD40: BioMAP Diversity Plus: LPS Assay for CD40 Biomarker Activity (AID 2283076). As to conditions: primary human HUVEC with PBMC; actives raise or lower the signal. The procedure, abridged: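 CD40 signal, measured by ELISA, is fitted in both directions relative to DMSO vehicle. The system is an LPS-driven human vascular primary co-culture of endothelial cells and PBMC, sampled 24 h after compound addition.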

Read-out in experiment [15]: E-selectin (Homo sapiens) (UniProt P16581)
Nature of the experiment: BSK_LPS_Eselectin: BioMAP Diversity Plus: LPS Assay for Eselectin Biomarker Activity (AID 2283077). Particulars: primary human HUVEC with PBMC; actives raise or lower the signal. A digest of the protocol: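 Signal of E-selectin, detected by ELISA, served as the endpoint; cells were umbilical vein endothelium with PBMC, read 24 h after treatment. DMSO defined baseline, and both increases and decreases were fitted.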

Read-out in experiment [16]: Interleukin-8 (IL8), CXCL8 (gene 3576)
Nature of the experiment: BSK_LPS_IL8: BioMAP Diversity Plus: LPS Assay for Interleukin-8 (IL8) Biomarker Activity (AID 2283078). Particulars: primary human HUVEC with PBMC; actives raise or lower the signal. A digest of the protocol: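 Endothelial cells and PBMC from human donors are co-cultured, treated with chemicals and LPS, then assayed for IL-8 by ELISA after 24 h. Parallel SRB staining (0.1% SRB after 10% TCA fixation, 560 nm) flags cytotoxicity.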

A short description of experiment [17]: BSK_LPS_SRB: Viability Assessment in the BioMAP Diversity Plus: LPS Assay (AID 2283079).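 Further: total protein by sulforhodamine B absorbance as a cytotoxicity measure; measured one day after compound addition.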 As to conditions: primary human HUVEC with PBMC. A digest of the protocol: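 Overt cytotoxicity was gauged by sulforhodamine B total-protein staining in a primary human vascular endothelial and mononuclear cell co-culture 24 h post-dosing. Activity was fitted in both directions relative to DMSO.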

Read-out in experiment [18]: Interleukin-1 alpha (IL1a), IL1A (gene 3552)
The experiment in a line: BSK_LPS_IL1a: BioMAP Diversity Plus: LPS Assay for Interleukin-1 alpha (IL1a) Biomarker Activity (AID 2283080). Particulars: primary human HUVEC with PBMC; actives raise or lower the signal. The procedure, abridged: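 Measured: IL-1 alpha via ELISA at 24 h in LPS-activated human umbilical vein endothelium–PBMC co-culture. Baseline: DMSO, bidirectional fitting.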

Read-out in experiment [19]: Monocyte Chemoattractant Protein-1 (MCP1), CCL2 (gene 6347)
The experiment in a line: BSK_LPS_MCP1: BioMAP Diversity Plus: LPS Assay for Monocyte Chemoattractant Protein-1 (MCP1) Biomarker Activity (AID 2283081). As to conditions: primary human HUVEC with PBMC; actives raise or lower the signal. The procedure, abridged: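 LPS-stimulated HUVEC/PBMC co-culture; chemical, 24 h; MCP-1 by ELISA; bidirectional fit vs DMSO; cytotoxicity via SRB (0.1% stain, 10% TCA fix, 560 nm) in parallel wells.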

Experiment [20] in a line: BSK_LPS_PGE2: BioMAP Diversity Plus: LPS Assay for Prostaglandin E2 (PGE2) Biomarker Activity (AID 2283082). Particulars: primary human HUVEC with PBMC; actives raise or lower the signal. A digest of the protocol:
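HUVEC plus PBMC co-culture stimulated with LPS; secreted PGE2 quantified by ELISA 24 h after chemical dosing. Activity fitted bidirectionally against DMSO as negative control and baseline; parallel SRB total-protein staining served as cytotoxicity check.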

The source made the active and inactive calls. How the source made its calls: active means hit-call score of the fitted dose curve at least 0.9, where 1 is the maximum; inactive means score below 0.9.

Sequence of E-selectin (Homo sapiens) (P16581 whole entry, looked up): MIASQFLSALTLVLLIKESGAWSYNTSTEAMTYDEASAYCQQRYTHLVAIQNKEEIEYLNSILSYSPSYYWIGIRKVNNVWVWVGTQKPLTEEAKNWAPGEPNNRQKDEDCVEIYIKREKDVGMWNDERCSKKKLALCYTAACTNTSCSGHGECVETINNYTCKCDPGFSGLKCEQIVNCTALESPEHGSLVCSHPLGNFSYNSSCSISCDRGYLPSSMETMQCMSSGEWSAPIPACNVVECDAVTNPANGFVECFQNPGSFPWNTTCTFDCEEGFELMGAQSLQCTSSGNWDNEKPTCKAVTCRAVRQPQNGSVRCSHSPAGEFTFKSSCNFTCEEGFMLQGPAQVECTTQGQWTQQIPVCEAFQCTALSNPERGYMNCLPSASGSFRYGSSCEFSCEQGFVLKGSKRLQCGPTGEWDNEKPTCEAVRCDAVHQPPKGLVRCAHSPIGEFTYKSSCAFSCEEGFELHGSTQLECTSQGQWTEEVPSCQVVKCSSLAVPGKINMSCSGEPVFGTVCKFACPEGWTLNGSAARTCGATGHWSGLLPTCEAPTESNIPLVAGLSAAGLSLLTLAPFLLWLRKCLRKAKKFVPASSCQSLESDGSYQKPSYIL

Regarding `COCc1nnc(-c2ccc[n+]([O-])c2)n1-c1c(Cl)c(Cl)cc2[nH]c(=O)c(=O)[nH]c12`, the result in experiment [1], in [2], in experiment [3], in experiment [4], in [5] and in experiment [6] was inactive. In addition, the result in [7], in [8], in [9], in [10], in experiment [11] and in [12] was inactive. In addition, the outcome in experiment [13], in experiment [14], in [15], in [16], in experiment [17] and in experiment [18] was inactive. For the same compound, the outcome in [19] and in experiment [20] was inactive.
Regarding `Cc1nccn1-c1ccc(Sc2cccc(C3(C(N)=O)CCOCC3)c2)cc1`, the AC50 is 6.44 µM (active) in experiment [1], 2.9 µM (active) in [2], 3.25 µM (active) in [3] and 20 µM (active) in experiment [12]. Besides, the result in experiment [4], in experiment [5], in experiment [6], in [7], in experiment [8] and in experiment [9] was inactive. Moreover, the result in experiment [10], in experiment [11], in [13], in experiment [14], in experiment [15] and in [16] was inactive. Besides, the result in experiment [17], in experiment [18], in experiment [19] and in [20] was inactive.
`Cn1cc[nH]c1=S`: the result in experiment [1], in experiment [2], in [3], in experiment [4], in experiment [5] and in experiment [6] was inactive. Besides, the outcome in experiment [7], in experiment [8], in [9], in [10], in experiment [11] and in experiment [12] was inactive. The result in experiment [13], in experiment [14], in experiment [15], in [16], in experiment [17] and in experiment [18] was inactive. For the same compound, the result in experiment [19] and in experiment [20] was inactive.
For the compound `CCCC(CCC)C(=O)O`, the outcome in experiment [1], in experiment [2], in [3], in experiment [4], in [5] and in experiment [6] was inactive. The result in [7], in [8], in experiment [9], in [10], in experiment [11] and in experiment [12] was inactive. Besides, the result in experiment [13], in experiment [14], in experiment [15], in experiment [16], in experiment [17] and in experiment [18] was inactive. The result in [19] and in experiment [20] was inactive.
Take `FC(F)C(F)(F)COCC1CO1` (configuration not stated): the outcome in experiment [1], in [2], in experiment [3], in experiment [4], in [5] and in [6] was inactive. The outcome in experiment [7], in [8], in [9], in experiment [11], in experiment [12] and in experiment [13] was inactive. In addition, the outcome in experiment [14], in experiment [15], in experiment [16], in [17], in [18] and in experiment [19] was inactive. Also, the outcome in experiment [20] was inactive.
On to `OC(Cn1cncn1)(Cn1cncn1)c1ccc(F)cc1F`, for which the outcome in experiment [1], in experiment [2], in [3], in experiment [4], in [5] and in [6] was inactive. Besides, the outcome in experiment [7], in experiment [8], in experiment [9], in experiment [11], in experiment [12] and in experiment [13] was inactive. The result in experiment [14], in experiment [15], in experiment [16], in [17], in [18] and in [19] was inactive. The result in [20] was inactive.
`OCCNCCO`: the result in experiment [1], in experiment [2], in experiment [3], in experiment [4], in [5] and in experiment [6] was inactive. Further, the outcome in experiment [7], in experiment [8], in [9], in [11], in experiment [12] and in experiment [13] was inactive. The outcome in experiment [14], in [15], in [16], in [17], in experiment [18] and in experiment [19] was inactive. In addition, the result in [20] was inactive.
